The record followed here is PubChem BioAssay.

Activity calls are given as the source filed them.

Assay [1] concerns Plasmodium falciparum Sir2 (PF13_0152, Sir2A). Description: pfSir2 binders on small-molecule microarrays, primary screen, biochemical, small-molecule microarray, 635 nm fluorescence (AID 1098).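 Further: score merges spot fluorescence intensity with its signal-to-noise ratio.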 The following applies: small-molecule microarray binding, fluorescence 635 nm; higher = more signal.
Assay [2] in a line: small-molecule microarray binders of probe aDKK1, primary screen, biochemical, biotinylated probe, 635/667 nm fluorescence (AID 1099).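 Further: score merges 667nm spot fluorescence with signal to noise across triplicate slides.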 Particulars: higher = more signal.
Assay [3] in a line: small-molecule microarray binders of probe aCHRDL2, primary screen, biochemical, biotinylated probe, 635/667 nm fluorescence (AID 1100). Particulars: higher = more signal.
Assay [4] in a line: splicing luciferase reporter signal modulators, primary screen, spliceosome inhibition project, cell-based, HEK293, splice +/- reporter (AID 1101).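 Further: HEK293 cells carrying a splicing-competent luciferase reporter gene; test concentration not given here.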 Particulars: luminescence, 24 h, higher = more signal, called active from +8 up or from −8 down.
In assay [5] the target is Fibroblast growth factor 10 (Homo sapiens) (UniProt O15520). Briefly: FGF10 binders on small-molecule microarrays, primary screen, biochemical, small-molecule microarray, 635 nm fluorescence (AID 1102). The following applies: FGF10 binding, fluorescence 635 nm, higher = more signal.
Fibroblast growth factor 10 (Homo sapiens), sequence (O15520 whole entry, looked up): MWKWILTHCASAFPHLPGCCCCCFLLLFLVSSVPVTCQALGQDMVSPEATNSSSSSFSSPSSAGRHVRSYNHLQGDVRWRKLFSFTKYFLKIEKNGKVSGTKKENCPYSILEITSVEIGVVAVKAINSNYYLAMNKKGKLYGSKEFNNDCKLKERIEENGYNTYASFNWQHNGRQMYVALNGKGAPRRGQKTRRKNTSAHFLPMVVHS
The subject of assay [6] is glycogen synthase kinase-3 (GSK3A per assay name; protocol says GSK3B). Briefly: GSK3 binders on small-molecule microarrays, primary screen, biochemical, small-molecule microarray, 635 nm fluorescence, GSK3A (AID 1103). Further: the record names both GSK3A and GSK3B. Particulars: small-molecule microarray binding, fluorescence 635 nm; higher = more signal.
Assay [7] concerns the target Epidermal growth factor receptor (Homo sapiens) (UniProt P00533). Briefly: EGFR binders on small-molecule microarrays, primary screen, biochemical, small-molecule microarray, 635 nm fluorescence (AID 1104).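 Further: score merges 667 nm emission intensity with spot signal to noise over triplicate slides.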 Particulars: EGFR binding, higher = more signal.
In assay [8] the target is Follistatin-related protein 3 (Homo sapiens) (UniProt O95633). Description: FSTL3 binders on small-molecule microarrays, primary screen, biochemical, small-molecule microarray, 635 nm fluorescence (AID 1105).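 Further: score merges emission near 667 nm and signal to noise per printed spot across three slides.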 The following applies: FSTL3 binding, higher = more signal.
Follistatin-related protein 3 (Homo sapiens), sequence (O95633 whole entry, looked up): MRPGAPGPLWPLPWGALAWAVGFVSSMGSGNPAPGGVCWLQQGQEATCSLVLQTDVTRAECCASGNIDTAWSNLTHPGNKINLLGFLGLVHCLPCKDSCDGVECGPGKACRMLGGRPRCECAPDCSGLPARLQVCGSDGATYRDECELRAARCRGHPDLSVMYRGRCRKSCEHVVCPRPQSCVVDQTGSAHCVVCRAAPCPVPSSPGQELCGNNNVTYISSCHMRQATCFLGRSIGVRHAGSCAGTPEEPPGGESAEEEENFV
In assay [9] the target is Dickkopf-related protein 1 (Homo sapiens) (UniProt O94907). Description: DKK1 binders on small-molecule microarrays, primary screen, biochemical, small-molecule microarray, 635 nm fluorescence scan (AID 1106).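 Further: score merges emission near 667 nm with signal to noise over three replicate slides.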 The following applies: DKK1 binding, higher = more signal.
Dickkopf-related protein 1 (Homo sapiens), sequence (O94907 whole entry, looked up): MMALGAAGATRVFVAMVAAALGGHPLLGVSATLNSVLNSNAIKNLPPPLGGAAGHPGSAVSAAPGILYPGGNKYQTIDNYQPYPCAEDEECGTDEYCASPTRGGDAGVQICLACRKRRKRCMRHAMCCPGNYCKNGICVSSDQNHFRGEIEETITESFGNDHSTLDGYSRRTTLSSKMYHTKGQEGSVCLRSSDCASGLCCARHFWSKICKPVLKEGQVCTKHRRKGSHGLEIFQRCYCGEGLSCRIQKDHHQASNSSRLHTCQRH
In assay [10] the test system is Inhibin beta A chain (activin A). Briefly: INHBA (activin A) binders on microarrays, primary screen, biochemical, small-molecule microarray, 635 nm fluorescence scan (AID 1107).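 Further: mouse activin A protein probed at 4.33 µg/mL on printed slides; score merges bound-protein fluorescence near 667 nm with spot signal-to-noise.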 Particulars: small-molecule microarray binding, higher = more signal.
Assay [11] has as its system Human papillomavirus type 1a protein E7 (residues 44-93). Briefly: HPV1a E7 fragment binders on microarrays, primary screen, biochemical, small-molecule microarray, residues 44-93, 635 nm fluorescence (AID 1108).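 Further: E7 fragment applied at 1 µg/mL in TBST for 1 h at 4 C; score combines spot fluorescence with its signal to noise ratio.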 The following applies: small-molecule microarray binding, fluorescence 635 nm; higher = more signal.
Assay [12] in a line: modulators of HCV replicon luciferase signal, primary screen, HCV replication inhibitor project, Huh7 cells, luciferase reporter (AID 1109).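 Further: huh7 hepatoma cells harbouring a luciferase neomycin HCV replicon reporter; luciferase luminescence as measure of HCV replicon replication; test concentration not given here.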 The following applies: 48 h, higher = more signal.
The target of assay [13] is Left-right determination factor 2 (Homo sapiens) (UniProt O00292). Description: LEFTY2 binders on small-molecule microarrays, primary screen, biochemical, small-molecule microarray, 635 nm fluorescence scan (AID 1110). Particulars: LEFTY2 binding, higher = more signal.
Left-right determination factor 2 (Homo sapiens), sequence (O00292 whole entry, looked up): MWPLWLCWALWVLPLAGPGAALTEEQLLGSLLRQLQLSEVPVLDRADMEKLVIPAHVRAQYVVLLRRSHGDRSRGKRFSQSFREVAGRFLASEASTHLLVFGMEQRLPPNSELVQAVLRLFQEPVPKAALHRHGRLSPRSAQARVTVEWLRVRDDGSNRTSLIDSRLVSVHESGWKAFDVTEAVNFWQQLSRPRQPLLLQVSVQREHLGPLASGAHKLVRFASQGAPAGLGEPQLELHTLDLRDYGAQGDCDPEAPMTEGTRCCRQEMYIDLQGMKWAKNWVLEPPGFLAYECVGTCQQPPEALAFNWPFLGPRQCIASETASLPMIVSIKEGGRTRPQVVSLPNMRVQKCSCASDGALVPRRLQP
Assay [14] concerns the target Calmodulin-1 (Homo sapiens) (UniProt P0DP23). Description: CALM1 binders on microarrays, EGTA buffer, profiling panel, biochemical, small-molecule microarray, Cy5-labelled CALM1 (AID 1111).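 Further: labelled calmodulin applied in Tris saline Tween buffer holding calcium plus EGTA and DTT.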 The following applies: Cy5-CALM1 binding fluorescence, higher = more signal.
Assay [15] shares this target. Description: calcium-bound CALM1 binders on microarrays, profiling panel, artefact control for SMM control-protein annotation, biochemical, small-molecule microarray, Cy5-labelled CALM1, plus calcium (AID 1112).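 Further: score merges spot fluorescence with signal to noise from triplicate slides.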 The following applies: Cy5-CALM1 binding fluorescence, higher = more signal.
Assay [16] can be described thus: small-molecule microarray binders of probe aWnt5a, primary screen, biochemical, biotinylated probe, 635/667 nm fluorescence (AID 1113).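 Further: score merges 667 nm fluorescence intensity with signal-to-noise per printed feature.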 The following applies: higher = more signal.
The nature of assay [17]: small-molecule microarray binders of probe aShh, primary screen, biochemical, biotinylated probe, 635/667 nm fluorescence (AID 1114).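 Further: probe is biotin-labelled aShh protein from a stem cell growth factor screen; measures binding of labelled protein to compounds printed on the slide; score merges feature fluorescence at 667 nm with signal-to-noise.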 The following applies: higher = more signal.
Assay [18] can be described thus: small-molecule microarray binders of probe aNog, primary screen, biochemical, biotinylated probe, 635/667 nm fluorescence (AID 1115).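 Further: probe is biotinylated aNog protein used at 0.15 µg/mL for 1 h at 4 C; z-score combines 667 nm fluorescence of each spot with its signal to noise.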 The following applies: higher = more signal.
Assay [19] addresses Torsin-1A-interacting protein 1 (Homo sapiens) (UniProt Q5JTV8). Briefly: LAP1 binders from COS7 cell lysate, primary screen, small-molecule microarray, 635/667 nm fluorescence (AID 1116). The following applies: COS7-hLAP1 lysate binding, 635 nm fluorescence, higher = more signal.
Assay [20] concerns the target Alpha-bungarotoxin (Bungarus multicinctus) (UniProt P60615). Description: alpha-bungarotoxin binders on microarray, profiling panel, artefact control for SMM control protein annotation, biochemical, small-molecule microarray, Alexa647 label, 635/667 nm fluorescence (AID 1117). The following applies: alpha-BTX-A647 binding fluorescence, higher = more signal.

Alpha-bungarotoxin (Bungarus multicinctus), sequence (P60615 whole entry, looked up): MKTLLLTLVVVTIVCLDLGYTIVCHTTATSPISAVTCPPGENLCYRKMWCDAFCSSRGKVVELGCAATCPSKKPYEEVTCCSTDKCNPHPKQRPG
Epidermal growth factor receptor (Homo sapiens), sequence (P00533 whole entry, looked up): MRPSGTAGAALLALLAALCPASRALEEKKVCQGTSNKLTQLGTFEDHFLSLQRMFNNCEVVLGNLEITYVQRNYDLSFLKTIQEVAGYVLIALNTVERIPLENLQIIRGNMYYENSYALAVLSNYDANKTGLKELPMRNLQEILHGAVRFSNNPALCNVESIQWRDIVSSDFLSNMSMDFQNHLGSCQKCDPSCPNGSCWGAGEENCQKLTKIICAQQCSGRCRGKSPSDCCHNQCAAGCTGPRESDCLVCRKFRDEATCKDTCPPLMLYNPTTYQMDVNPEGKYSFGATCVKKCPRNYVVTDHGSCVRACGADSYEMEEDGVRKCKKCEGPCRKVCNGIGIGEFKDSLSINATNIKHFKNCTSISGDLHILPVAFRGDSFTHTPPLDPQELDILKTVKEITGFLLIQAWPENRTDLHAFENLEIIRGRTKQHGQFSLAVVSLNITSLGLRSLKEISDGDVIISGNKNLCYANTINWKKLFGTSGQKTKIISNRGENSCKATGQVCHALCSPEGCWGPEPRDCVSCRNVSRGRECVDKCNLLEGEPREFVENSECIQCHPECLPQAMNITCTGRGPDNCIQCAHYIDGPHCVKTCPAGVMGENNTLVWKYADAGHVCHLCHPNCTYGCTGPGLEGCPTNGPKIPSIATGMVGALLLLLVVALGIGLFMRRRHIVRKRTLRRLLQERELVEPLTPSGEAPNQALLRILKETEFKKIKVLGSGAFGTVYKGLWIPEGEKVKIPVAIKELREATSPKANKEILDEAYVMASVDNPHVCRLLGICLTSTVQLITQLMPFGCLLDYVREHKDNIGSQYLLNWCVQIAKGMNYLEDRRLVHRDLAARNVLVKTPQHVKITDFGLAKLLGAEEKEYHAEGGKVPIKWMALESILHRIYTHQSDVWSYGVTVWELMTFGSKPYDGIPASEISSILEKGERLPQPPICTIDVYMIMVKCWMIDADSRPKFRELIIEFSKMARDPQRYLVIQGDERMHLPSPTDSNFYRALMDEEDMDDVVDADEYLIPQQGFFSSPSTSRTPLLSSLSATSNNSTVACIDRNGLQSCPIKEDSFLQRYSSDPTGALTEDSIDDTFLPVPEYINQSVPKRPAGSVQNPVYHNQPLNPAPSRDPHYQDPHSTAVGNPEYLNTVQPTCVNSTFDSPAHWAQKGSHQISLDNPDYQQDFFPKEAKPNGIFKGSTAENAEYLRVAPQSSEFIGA
Torsin-1A-interacting protein 1 (Homo sapiens), sequence (Q5JTV8 whole entry, looked up): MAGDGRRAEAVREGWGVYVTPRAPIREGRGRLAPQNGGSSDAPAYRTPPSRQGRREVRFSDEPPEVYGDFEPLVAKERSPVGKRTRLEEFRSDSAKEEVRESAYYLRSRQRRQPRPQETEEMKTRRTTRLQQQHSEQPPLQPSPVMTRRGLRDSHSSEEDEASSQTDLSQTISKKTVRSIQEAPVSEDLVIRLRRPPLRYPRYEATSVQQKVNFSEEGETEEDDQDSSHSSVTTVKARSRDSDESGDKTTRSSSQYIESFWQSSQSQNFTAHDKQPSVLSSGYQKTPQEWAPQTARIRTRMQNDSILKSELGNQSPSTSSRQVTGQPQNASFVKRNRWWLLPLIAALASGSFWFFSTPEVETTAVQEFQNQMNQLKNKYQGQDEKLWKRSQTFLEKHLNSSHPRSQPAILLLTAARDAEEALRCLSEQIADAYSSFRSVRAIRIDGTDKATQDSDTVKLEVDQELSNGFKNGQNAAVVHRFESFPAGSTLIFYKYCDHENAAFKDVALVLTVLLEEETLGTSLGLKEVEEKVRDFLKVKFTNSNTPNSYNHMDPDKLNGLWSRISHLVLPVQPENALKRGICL

Consider `Cc1ccc(S(=O)(=O)N[C@@H]2COC(=O)CC=C[C@@H](C)[C@H](NS(=O)(=O)c3ccc(C)cc3)COC(=O)[C@H](C)NC(=O)CC=C[C@H]2C)cc1`, for which the composite z-score is -0.267 in [1]; -0.472 in assay [2]; -0.684 in [3]; -0.0861 in [5]; -0.0951 in assay [6]; 0.0994 in assay [7]. Besides, the composite z-score in assay [8] is 0.129; in assay [9] it was 0.123; in [10], 1.27; in assay [11], -1.64; in assay [13], 0.846; in [14], -0.683. In addition, the composite z-score in assay [15] was -0.951; in assay [16], -0.194; in assay [17], -0.221; in [18], 0.122; in assay [19], -0.123; in assay [20] it was -0.621. Further, the results for the z-score in assay [4] and in assay [12] were -0.294 (inactive) and 0.311, respectively.

On to `COC(=O)[C@H](Cc1ccccc1)NC(=O)[C@@H](C)CO`, for which the composite z-score was -0.535 in [1]; 0.629 in assay [2]; 0.389 in [3]; 0.477 in assay [5]; 0.0595 in [6]; 0.651 in [7]. Further, the composite z-score was 1.03 in assay [8]; 0.671 in assay [9]; 1.1 in assay [10]; -0.0054 in [11]; 0.597 in assay [13]; -0.597 in assay [14]. The composite z-score was -0.32 in assay [15]; -0.034 in [16]; 0.214 in assay [17]; 0.376 in assay [18]; 0.763 in [19]; 0.0296 in assay [20]. Besides, the z-score is -1.36 (inactive) in assay [4] and -0.499 in assay [12].

With `COC(=O)[C@H](C)NC(=O)CCC1CC(OC(=O)NCc2cccc3ccccc23)CC2(CCCC(COC(=O)NCCC(C)C)O2)O1` (stereo not given in full), the composite z-score is 1.41 in assay [1]; -0.144 in assay [2]; -0.391 in assay [3]; 0.481 in [5]; 0.247 in assay [6]; 0.374 in assay [7]. Besides, the composite z-score is 0.463 in assay [8]; 0.188 in [9]; 0.199 in assay [10]; 0.991 in [11]; 0.449 in [13]; -0.234 in assay [14]. The composite z-score in [15] was -0.371; in assay [16], -0.109; in [17], -0.147; in assay [18] it was -0.268; in assay [19], -0.228; in [20], -0.178. Further, the z-score is -0.119 (inactive) in [4] and -0.243 in assay [12].

On to `CCOC(=O)CCN1C(=O)[C@H]2[C@H]3[C@H](O)[C@H](O)CC(=NOCC(C)C)[C@@H]3CC[C@H]2C1=O`, for which the composite z-score was 0.816 in assay [1]; -0.823 in assay [2]; -1.74 in assay [3]; -0.0809 in assay [5]; 1.06 in assay [6]; 0.406 in assay [7]. For the same molecule, the composite z-score in assay [8] was 1.04; in assay [9], 1.78; in assay [10], 1.28; in [11], -0.998; in [13], 1.01; in [14], -1.92. Further, the composite z-score was -1.74 in [15]; -0.284 in assay [16]; -0.0471 in [17]; -0.255 in assay [18]; -0.202 in assay [19]; -0.799 in assay [20]. Besides, the z-score in [4] is 0.66 (inactive); in assay [12] it was -0.488.

With `CCN1C(=O)[C@H]2[C@H]3[C@H](O)[C@H](O)CC(=NO[C@@H]4O[C@H](CO)[C@@H](O)[C@H](O)[C@H]4O)[C@H]3CC[C@H]2C1=O`, the composite z-score is 0.0675 in assay [1]; -0.219 in assay [2]; -0.447 in [3]; 0.456 in [5]; 0.342 in assay [6]; 0.933 in assay [7]. The composite z-score in assay [8] is 0.619; in [9], 0.611; in assay [10], 0.182; in assay [11], 0.442; in assay [13], 0.486; in assay [14], -0.354. Further, the composite z-score in [15] is -1.04; in assay [16], -0.0529; in assay [17] it was 0.204; in assay [18] it was 0.117; in [19], 0.196; in assay [20], 0.497. Moreover, the figures for the z-score in assay [4] and in assay [12] were -0.0478 (inactive) and 1.2, respectively.

As for `C[C@@H]1CC[C@H]2C(=O)OC(Cc3ccccc3)CN2[C@H]1c1ccc(Br)cc1` (stereo not given in full), the composite z-score in [1] was 0.413; in [2], -0.193; in assay [3] it was -0.312; in assay [5], 0.524; in [6] it was 0.255; in assay [7] it was 0.0012. For the same molecule, the composite z-score in [8] is 0.141; in [9] it was -0.0094; in assay [10], 0.445; in assay [11], 0.911; in assay [13] it was 0.34; in assay [14], -0.241. Further, the composite z-score is -0.536 in assay [15]; -0.228 in [16]; -0.0146 in assay [17]; 0.105 in assay [18]; 0.781 in assay [19]; 0.599 in assay [20]. For the same molecule, the z-score is 0.264 (inactive) in assay [4] and 0.161 in [12].
